This is a sample that favours compounds with a hit; in the whole collection about 8% have one here.
HCV inh = blocks hepatitis C virus; Huh7.5.1 HCVcc-Cre infection, luciferase reporter, 44 h; Potency, µM (top dose mostly 41.8 µM), for the others: at the highest dose activity change, negative = inhibition, actives largely listed as inhibitors; 3.4% of 340,000 active; AID 651820; active = well fitted inhibition curve with a large enough effect; inconclusive = small, poorly fitted or top-dose-only effect, or another doubt; inactive = no such curve, though single readings can be large or run the other way; also: potency is read from the fitted curve at half-maximal effect; % is scaled to controls: 0 for no effect and ±100 for the full control effect
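Luciferase read-out (15 sec integration) after a 15 min room-temperature substrate step quantifies HCVcc-Cre infection. Cells, 1,000 per well, had compound added 4 h post-plating, then virus at ~0.5 moi, and were cultured 44 h.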
LASV entry inh = blocks Lassa virus binding to or entry into cells | Potency, µM (titrated, usually from 37.9 µM), inactives show top-dose activity change, negative = inhibition, most hits filed as inhibitors | Lassa virus pseudotype entry inhibition, cell reporter | 1.2% of 300,000 active | AID 540256; calls by dose curve; tested in HEK293 cells; also: potency is read from the fitted curve at half-maximal effect; % is scaled to controls: 0 for no effect and ±100 for the full control effect; nearly all actives have a fitted effect of over 50% in size
SARS PLP yeast = blocks SARS-CoV papain-like protease in a yeast assay. S. cerevisiae expressing SARS-CoV PLpro, growth rescue. 0.19% of 330,000 active. Potency, µM (series often up to 32.9 µM), for the others: at the highest dose activity, positive = growth rescue, most hits filed as activators; calls by dose curve; also: potency is read from the fitted curve at half-maximal effect; 0% is about no effect; nearly all actives have a fitted effect of over 55% in size
FMDV inh = foot and mouth disease virus antiviral activity; FMDV antiviral cell-based qHTS; Potency, µM (doses to about 57.9 µM), for inactives: at the highest dose activity change, negative = inhibition, most hits filed as inhibitors; 1.2% of 410,000 active; AID 1159524; calls by dose curve; tested in HEK293T cells; also: read-out not given here; potency is read from the fitted curve at half-maximal effect; % is scaled to controls: 0 for no effect and ±100 for the full control effect; nearly all actives have a fitted effect of over 45% in size
Marburg entry inh = inhibitors of Marburg virus binding or cell entry. Marburg virus pseudotyped entry inhibition, cell reporter. Potency, µM (highest dose often 37.8 µM), inactives show at the highest dose activity change, negative = inhibition, actives largely listed as inhibitors. 1.8% of 300,000 active. AID 540276; calls by dose curve; tested in HEK293 cells; also: potency is read from the fitted curve at half-maximal effect; % is scaled to controls: 0 for no effect and ±100 for the full control effect
HCMV inh = blocks human cytomegalovirus replication; AID 1259415; activity change, negative = inhibition, % at 57.5 µM; 4.5% of 410,000 active; HFF cells, HCMV-luciferase reporter, 72 h; stronger effect = lower value; in the data active = activity change below about -60%; inconclusive = no clear call, values can overlap the other calls; inactive = above about -39%; also: % is scaled to controls: 0 for no effect and ±100 for the full control effect
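Screen run at 2 compound doses on HFFs infected with reporter HCMV, MOI 1 PFU/cell. Luciferase activity from cell lysates at 72 h post infection gave inhibition relative to buffer-only and Salinomycin wells.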
* = called active by the depositor; [ ] = remark or other dose.

How did Cc1cc(C)c(NS(=O)(=O)c2cc(-c3onc(C)c3C)ccc2C)c(C)c1 do in these assays?
LASV entry inh: -11%[46.1 µM]; FMDV inh: 4%; HCMV inh: -62*

What do the screens show for `COc1ccc(C(=O)c2cc([N+](=O)[O-])ccc2N2CCN(C)CC2)cc1`?
HCV inh: inconclusive; LASV entry inh: -24%; SARS PLP yeast: 0%; FMDV inh: -16%; Marburg entry inh: 7.1µM*; HCMV inh: -30

What do the screens show for `CCNC(=O)Cc1c(OC)ccc2cc(Br)ccc12`?
HCV inh: -9%; SARS PLP yeast: 13%; FMDV inh: -9%; HCMV inh: -36

Results for CCCCNS(=O)(=O)c1ccc2nc(SCC(=O)Nc3cccc(F)c3)[nH]c2c1 ?
HCV inh: 9%; LASV entry inh: -16%; SARS PLP yeast: -13%; FMDV inh: -20%; Marburg entry inh: -6%; HCMV inh: -36

How did Cc1ccc(N2C(=O)C(CC(=O)Nc3ccccc3)N(CCC3=CCCCC3)C2=O)cc1 (stereo not drawn) do in these assays?
LASV entry inh: 2%[46.1 µM]; FMDV inh: 55%; Marburg entry inh: inconclusive; HCMV inh: 40

What do the screens show for `COc1cc(-c2n[nH]c3ccnc(-c4ccccc4)c23)cc(OC)c1OC`?
HCMV inh: -8

Results for O=C1NC(Cc2ccccc2)c2nc3cc(Cl)ccc3c(=O)n2-c2ncccc21 (stereo not drawn) ?
FMDV inh: inconclusive; HCMV inh: -67*

Results for Cc1cccc(N(CC(O)CON=C2c3ccccc3-c3ccccc32)S(C)(=O)=O)c1 (stereo not drawn) ?
HCV inh: inconclusive; LASV entry inh: -4%; SARS PLP yeast: -22%; Marburg entry inh: 23µM*; HCMV inh: inconclusive

Results for Cc1ccc(S(=O)(=O)N(CC(=O)NCCc2ccc(Cl)cc2)c2ccccc2C)cc1 ?
LASV entry inh: inconclusive; FMDV inh: -20%; Marburg entry inh: inconclusive; HCMV inh: 21

How did CC(=O)Nc1ccc(NC(=O)C2CCN(S(=O)(=O)c3cccc4nonc34)CC2)cc1 do in these assays?
HCV inh: 4%; LASV entry inh: 3%; SARS PLP yeast: 5%; Marburg entry inh: -5%; HCMV inh: -25

What do the screens show for `COc1cccc(C(C)NC(=O)Nc2cc(Cl)ccc2OC)c1` (stereo not drawn)?
HCV inh: -17%; LASV entry inh: 12%; SARS PLP yeast: 0%; FMDV inh: -8%; Marburg entry inh: inconclusive; HCMV inh: -16

How did COc1ccc(/C=N\NC(=O)c2cc(O)c(O)c(O)c2)cc1COc1ccc(C(=O)OCC(C)C)cc1 do in these assays?
HCV inh: 5.6µM*; SARS PLP yeast: 5%; FMDV inh: 13%; HCMV inh: 0

How did COC(=O)N/N=C/c1cn(CCCOc2ccccc2)c2ccccc12 do in these assays?
HCV inh: inconclusive; LASV entry inh: inconclusive; SARS PLP yeast: 7%; FMDV inh: inconclusive; Marburg entry inh: 16µM*; HCMV inh: 70

Results for CCN1C/C(=C/c2cccc([N+](=O)[O-])c2)C(=O)/C(=C/c2cccc([N+](=O)[O-])c2)C1 ?
HCV inh: inconclusive; LASV entry inh: 2.8µM*; SARS PLP yeast: -23%; FMDV inh: 3.5µM*; Marburg entry inh: 15µM*; HCMV inh: -103*

How did CSc1ccc(COC(=O)c2cc([N+](=O)[O-])ccc2N2CCOCC2)cc1 do in these assays?
HCV inh: inconclusive; LASV entry inh: inconclusive; SARS PLP yeast: 4%; FMDV inh: -32%; Marburg entry inh: inconclusive; HCMV inh: -83*

How did CC(=O)Oc1cccc2c1C(=O)c1c(OC(C)=O)cc(C(=O)O)cc1C2=O do in these assays?
HCV inh: 7.1µM*; LASV entry inh: 2%; SARS PLP yeast: 14%; FMDV inh: inconclusive; Marburg entry inh: 11%; HCMV inh: -3

What do the screens show for `COc1cc(Cl)c(S(=O)(=O)N2CCN(c3c(C)cccc3C)CC2)cc1Cl`?
LASV entry inh: 12%[46.1 µM]; FMDV inh: -18%; Marburg entry inh: 20%[46.1 µM]; HCMV inh: -10

What do the screens show for `CCOC(=O)Cc1ccc(Nc2nc(NCc3ccccc3)nc3ccsc23)cc1`?
FMDV inh: 28µM*; HCMV inh: 23

What do the screens show for `Clc1ccc(-c2cn3ccccc3n2)cc1`?
HCV inh: -5%; SARS PLP yeast: -30%; FMDV inh: -5%; HCMV inh: 87

How did CCn1c2ccccc2c2cc(/C=N/NC(=O)c3ccccc3C)ccc21 do in these assays?
HCV inh: 5.6µM*; LASV entry inh: inconclusive; SARS PLP yeast: -36%; FMDV inh: -9%; Marburg entry inh: inconclusive; HCMV inh: -23

How did COCCN1C(=O)c2cc(C(=O)Nc3cccc(F)c3)ccc2C1Nc1cccc(F)c1 (stereo not drawn) do in these assays?
HCV inh: inconclusive; LASV entry inh: inconclusive; SARS PLP yeast: -2%; FMDV inh: -3%; Marburg entry inh: -23%; HCMV inh: -38

What do the screens show for `O=C(CC(C(=O)c1ccccc1)c1ccccc1)c1ccccc1` (stereo not drawn)?
HCV inh: -26%; LASV entry inh: inconclusive; FMDV inh: 8%; Marburg entry inh: inconclusive; HCMV inh: -35

How did Cc1cccc(C(=O)Nc2ccccc2OCc2cc(=O)n3ccccc3n2)c1 do in these assays?
LASV entry inh: 19%[46.1 µM]; FMDV inh: -3%; HCMV inh: 25

How did COc1ccc([C@@H]2[C@@H](C(=O)N3CCOCC3)CC(=O)N2S(=O)(=O)c2ccc(F)cc2)cc1 do in these assays?
HCMV inh: 4

What do the screens show for `CCOc1ccc(C(=O)C[n+]2cccc3cc(C)ccc32)cc1`?
HCV inh: inconclusive; LASV entry inh: inconclusive; SARS PLP yeast: -4%; FMDV inh: -14%; Marburg entry inh: 7.1µM*; HCMV inh: -81*

Results for O=C(CCc1ccc(S(=O)(=O)N2CCOCC2)cc1)Nc1nc(COc2ccccc2)cs1 ?
HCV inh: inconclusive; LASV entry inh: -20%; SARS PLP yeast: 8%; FMDV inh: 14µM*; Marburg entry inh: 21µM*; HCMV inh: -93*

How did O=C(O)c1c(Sc2ccccc2)c2cc(Cl)ccc2n1Cc1ccc(Cl)cc1 do in these assays?
FMDV inh: -24%

Results for C=CCc1cc(Cl)ccc1OCCOCCNC(C)(C)C ?
HCV inh: inconclusive; SARS PLP yeast: -1%; FMDV inh: -21%; HCMV inh: -71*

Results for CNC(=O)COC(=O)c1ccccc1NC(=O)c1ccco1 ?
HCV inh: -10%; SARS PLP yeast: 1%; FMDV inh: -14%; HCMV inh: -101*
